The full list was thinned out, with hits kept by preference.
ERK EGF inh: EGF-driven ERK pathway inhibition; HEK293-V1b, EGF-stimulated phospho-ERK AlphaScreen; Potency, µM (series often up to 11.5 µM), for the others: top-dose activity change, negative = inhibition, actives largely listed as inhibitors; 130,000 compounds, 0.41% hits; AID 1454; active means well fitted inhibition curve with a large enough effect;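 further: plate controls were stimulated vehicle wells for no effect and unstimulated vehicle basal for full effect; nearly all actives have a fitted effect of over 55% in size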
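Homogeneous cell-based phospho-ERK assay: HEK293/V1b cells in 1% FBS, compound 30 min then EGF 5 min, AlphaScreen luminescence. Activity normalized between DMSO and 25 nM EGF controls; AC50 from Hill modelling.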
* marks the source's active call; other numbers are inactive results; [ ] = dose if it differs, or a comment. Potency means the concentration at half of the fitted maximal effect.

SMILES	ERK EGF inh
CC(C)=CCn1cnc2c1c(=O)n(C)c(=O)n2C	-26%
Cc1ccc(SC2=C(Sc3ccc(C)cc3)C(=O)c3ccccc3C2=O)cc1	2%[57.5 µM]
CCOC(=O)C1CSC(Cc2ccc(OCc3ccc([N+](=O)[O-])cc3)cc2)N1 (stereo not given)	0%
O=C(NC(=S)N1CCCCC1)c1cccnc1	-15%[57.5 µM]
COc1ccc(C(=O)N(O)c2ccccc2)cc1	-7%
COc1cccc(-c2nc(N3CCNCC3)c3ccccc3n2)c1	29%
COc1ccccc1CN1CCCC2(CCN(C(C)=O)CC2)C1	1%
Cc1cc(N=Nc2ccc(Cl)cc2)cc(CN2CCOCC2)c1O	16µM*
CC(=O)O[C@@H]1C(CO[Si](C)(C)C(C)(C)C)=C(Br)C(=O)[C@@H]2O[C@]12C	-11%
Cc1ccccc1Nc1oc(-c2ccccc2)nc1-c1ccccc1	1%
O=C(N/N=C/c1ccccc1C(=O)O)c1ccc(COc2cccc3cccnc23)cc1	0%
COc1cccc(-c2cc(=O)c3ccc(OC)cc3o2)c1	26%
COc1cc(-c2ccc(N=Nc3ccc4c(S(=O)(=O)O)cc(S(=O)(=O)O)c(N)c4c3O)c(OC)c2)ccc1N=Nc1ccc2c(S(=O)(=O)O)cc(S(=O)(=O)O)c(N)c2c1O	-7%
Cc1cc(NC(=O)c2ccccc2F)on1	-3%
Cc1cc(C)c(Nc2cc(S(=O)(=O)O)c(N)c3c2C(=O)c2ccccc2C3=O)c(C)c1	22µM*
COc1ccc(C(=O)N2CCC3(CCCN(c4ccc(-c5ccccc5)cc4)C3)CC2)cc1	-3%
Cc1cccc(CNc2cc(-c3cccnc3)ncn2)c1	16%
Cc1ccc(C2=NOC(=O)/C2=C\C=C\c2ccccc2)cc1	32µM*
Oc1c(N=NC(=S)Nc2ccccc2F)c2ccccc2n1Cc1ccccc1Cl	14µM*
COc1ccc(-c2[nH]nc3oc(=O)c(CCO)c(C)c23)cc1	16µM*
NC(=O)Cc1nc2scc(-c3ccccc3)c2c(=O)[nH]1	-3%
O=C(CN1CCSC1=NCc1ccccc1)c1ccc(Cl)c(Cl)c1	-3%
CC(=O)c1ccccc1OC(=O)CCN1C(=O)c2ccccc2C1=O	2%
COc1c(N2C[C@@H]3CCCN[C@H]3C2)c(F)cc2c(=O)c(C(=O)O)cn(C3CC3)c12	2%
COc1cccc([C@@H]2Oc3ccc(OC)cc3[C@H](O)[C@H]2O)c1	-8%
SMILES	ERK EGF inh
COc1ccc(NC(=O)c2ccccc2[N+](=O)[O-])cc1	-1%
CCCOc1ccc(/C=N/Nc2cccc([N+](=O)[O-])c2)c(O)c1	6%
O=C1c2cccc3cccc(c23)C(=O)N1CCN1CCN(CC(O)COc2ccc3ccccc3c2)CC1 (stereo not given)	1%
Cc1nc(NC2CCCCC2)c2nc(-c3ccccc3)n(C(C)CN(C)C)c2n1 (stereo not given)	-2%
C=CCC(C)(NCc1ccccc1)C(=O)OCC (stereo not given)	-6%
C=C[C@@H]1CN2CC[C@@H]1C[C@@H]2[C@H](O)c1ccnc2ccc(OC)cc12	9%
CCCNC[C@H](O)COc1ccccc1C(=O)CCc1ccccc1	10%
CC(=O)OC1CC[C@]2(C)C(CC(OC(C)=O)[C@]3(C)C2CC[C@@]2(C)C(c4ccoc4)OC(=O)C4O[C@]432)C1(C)C (stereo not given in full)	20%
COc1ccc2[nH]c3c(N4CCc5ccccc5C4)ncnc3c2c1	32µM*
O=C(O)c1ccc(NS(=O)(=O)c2ccsc2C(=O)O)cc1	3%
O=C(Nc1ccc(Cl)cc1)Nc1ccccc1Sc1ncc([N+](=O)[O-])s1	-3%[57.5 µM]
Cc1cccc(OCC(=O)N2CCN(C(=O)c3ccc([N+](=O)[O-])cc3)CC2)c1	-6%
O=C1NCCN1c1ncc([N+](=O)[O-])s1	-3%[25.7 µM]
COc1ccc(C)cc1-n1c(=O)c2ccccc2c2ccccc2c1=O	1%
CC1=CC(=O)C2C(C)(C)CCC[C@@]2(C)[C@@]1(O)CCc1ccoc1 (stereo not given in full)	28%
CN(C)/C=C(/C(=O)c1ccc(Cl)cc1)n1cncn1	-5%
COc1cc2c(cc1O)-c1ccccc1CN(C)C2	-2%
O=C1c2cccc3cccc(c23)C(=O)N1CCN1CCN(CC(O)COCc2ccc(Cl)cc2)CC1 (stereo not given)	32µM*
Clc1cccc2c1Sc1ccccc1CC2N1CCNCC1 (stereo not given)	28µM*
CC(=O)SC1CC2=CC(=O)CC[C@]2(C)C2CC[C@@]3(C)[C@@H](CC[C@@]34CCC(=O)O4)C12 (stereo not given in full)	5%
CC[C@@]12CCCN3CCc4c(n(c5ccccc45)[C@](O)(C(=O)OC)C1)C32 (stereo not given in full)	7%
COCCc1ccc(OC[C@H](O)CNC(C)C)cc1	2%[25.7 µM]
CC1CCC(C(C)C)[C@H](O)C1 (stereo not given in full)	15%
COC(=O)CNC(=O)C1(CC(C)C)C=CCN1C(C)=O (stereo not given)	-9%
COC(=O)N[C@@H](c1cccc(F)c1)C(C(C)=O)C(=O)OC (stereo not given in full)	-14%
SMILES	ERK EGF inh
COc1ccc(N=C/C=C2\C=C(c3ccccc3)OC(C)(C)O2)cc1	2%
Cc1cccn2c1nc(=S)n2C(=O)c1ccco1	-2%
CCN1C(=O)C(CC(=O)Nc2ccc(C)cc2C)Nc2cc(S(=O)(=O)N(C)C)ccc21 (stereo not given)	-4%
O=C1c2cccc3cccc(c23)N1Cc1ccc(F)cc1	-3%
CC(C)C[C@@H](CC(=O)N[C@H](CC(=O)N[C@@H]1CCNC[C@H]1C(=O)N[C@H](CC(=O)N[C@@H](CCC(=O)O)CC(=O)O)Cc1c[nH]c2ccccc12)C(C)C)NC(=O)[C@@H]1CCCC[C@H]1N	-11%
COc1ccc(CNc2ncnc3cc(OC)c(OC)cc23)cc1OC	1%[57.5 µM]
COc1ccc(-c2csc3ncnc(Nc4ccc(O)cc4)c23)cc1	28µM*
COc1ccc(OC)c2c1C(=O)C(Cl)=C(Cl)C2=O	28µM*
CC1CCN(C2=C(NS(=O)(=O)c3ccccc3)C(=O)c3ccccc3C2=O)CC1	18µM*
COC(=O)N1C(C)=Cc2ccccc2C1CC(C)=O (stereo not given)	-1%
O=C(CCNC(=O)c1ccccc1Cl)Nc1ccc(Br)c(C(F)(F)F)c1	28µM*
Cc1cccc(CNc2nc(-c3cccnc3)nc3ccccc23)c1	32µM*
COC(=O)c1ccc(NC(=S)NN2CCCCC2c2cccnc2)cc1 (stereo not given)	9%[57.5 µM]
COCCN=C1OC(=O)N2C(=O)C3=C4C(C[C@H]5C(=O)N(CC(=O)OC)C(=O)[C@H]5[C@H]4[C@@]12Cc1ccccc1)[C@H]1C(=O)N(CC(=O)OC)C(=O)[C@H]1[C@H]3C (stereo not given in full)	-9%
COc1cc(COCC(O)CN2CCN(CCN3C(=O)c4cccc5cccc(c45)C3=O)CC2)cc(OC)c1OC (stereo not given)	5%
CNC(=O)Oc1ccc2c(c1)C1(C)CCN(C)C1N2C (stereo not given)	-19%
CN(C)c1ccc(-c2nc(N3CCNCC3)c3ccccc3n2)cc1	11%
CC(C)C[C@@H](CC(=O)N[C@@H](CCC(=O)O)CC(=O)O)NC(=O)[C@@H]1CCCC[C@H]1NC(=O)C[C@H](CCCN)NC(=O)C[C@H](Cc1ccccc1)NC(=O)[C@@H]1CCCC[C@H]1N	-12%
CCCCCC(=O)CC[C@@H]1[C@@H](C/C=C\CCCC(=O)O)[C@@H](O)C[C@H]1O	6%
CCOc1ccc(Cc2nccc3cc(OCC)c(OCC)cc23)cc1OCC	13%

Bioassay records from PubChem BioAssay.
